# Test results published in PubChem BioAssay AID720504 (National Center for Advancing Translational Sciences (NCATS), 2013).
# In all, about 360,000 compounds went through this assay and about 10,000 (2.8%) were called active. Another 4% or so got no clear call; they are omitted. Calls follow the shape of the dose curve; as a rule, active = well fitted inhibition curve with a large enough effect; inconclusive = small, poorly fitted or top-dose-only effect; inactive = flat fitted curve, though single readings scatter. For the sample, actives were picked, then their nearest neighbours and some compounds at random. A structure can be active in one record and inactive in another.
# Target: Serine/threonine-protein kinase PLK1 (Homo sapiens) (UniProt P53350)
# Test: qHTS for Inhibitors of PLK1-PDB (polo-like kinase 1 - polo-box domain): Primary Screen; also: nearly all actives have a fitted effect of over 65% in size; as to max response, negative = inhibition: series mostly up to about 57 µM
# Conditions: Plk1 PBD binding of FITC phosphopeptide, fluorescence polarization
# Text: The polo-like kinase 1 (Plk1) is a member of a conserved subfamily of serine / threonine protein kinases that plays a pivotal roles in cell proliferation. It has a C-terminal non-catalytic region called the polo-box domain (PBD) that plays a crucial role in the subcellular localization of the Plk1. […] Furthermore, depletion of the overexpressed Plk1 by RNAi efficiently induces apoptotic cell death in cancer and reduces tumor growth in mouse xenograft models. Thus, targeting Plk1 is an appealing strategy for anti-cancer therapy. Therefore, this project aimed to screen the Molecular Libraries Small Molecule Repository (MLSMR) using a novel approach to find inhibitors that target the Plk1 PBD instead of the conventional N-terminal catalytic domain. This project employed a fluorescence polarization (FP) assay using a FITC-conjugated phospho-9-mer (p-9-mer) peptide and purified human Plk1 PBD protein. The identified small molecule inhibitors of Plk1 PBD can then further be developed into useful tools for biomedical and clinical research that complements or replaces current relevant disease therapy. NIH Chemical Genomics Center [NCGC] NIH Molecular Libraries Probe Centers Network [MLPCN] MLPCN Grant: MH100728 Assay Submitter (PI): Kyung Lee, NCI
# Four microliter of 25 nM FITC-p-9-mer + 60 nM Plk1 PBD in buffer solution (final concentrations 25 nM and 60 nM respectively) or 4 uL of 25 nM FITC-p-9-mer (final concentration 25 nM) in buffer will be dispensed into a 1,536 Greiner medium-binding black solid plate. Small molecules at final concentrations of 18 nM to 57 uM and positive control phospho-9-mer (sequence: Ac-PPLHSpTAI-NH2) at final concentrations 26 nM to 57 uM and phospho-13-mer (sequence: Ac-[…]pTAI-NH2) at final concentrations of 1 nM to 2.3 uM will be pin-transferred (23 nL) to the plate via a Kalypsys pin-tool robotics equipped with a 1,536-pin array. The reaction plate will be centrifuged for 1 min at 1000 rpm and incubated at room temperature for 10 min. The FITC fluorescence signals will be read using the PerkinElmer ViewLux plate reader at 480 / 20 nm excitation and 540 / 20 nm S and P polarization emission wavelengths. Reagent bottles will be kept submerged into 4 °C recirculating chiller bath and all liquid lines will be covered with aluminum foil to minimize degradation. Library plates will be screened starting from the lowest to the highest concentrations to minimize compound carryover. Vehicle only plates, with DMSO being pin-transferred instead of compound solutions, will be included regularly throughout the screen to record any systematic shifts in assay signal.
# % is scaled to controls: 0 for no effect and ±100 for the full control effect; potency is read from the fitted curve at half-maximal effect.
# Serine/threonine-protein kinase PLK1 (Homo sapiens), sequence (P53350 whole entry, looked up, the tested form may be a part): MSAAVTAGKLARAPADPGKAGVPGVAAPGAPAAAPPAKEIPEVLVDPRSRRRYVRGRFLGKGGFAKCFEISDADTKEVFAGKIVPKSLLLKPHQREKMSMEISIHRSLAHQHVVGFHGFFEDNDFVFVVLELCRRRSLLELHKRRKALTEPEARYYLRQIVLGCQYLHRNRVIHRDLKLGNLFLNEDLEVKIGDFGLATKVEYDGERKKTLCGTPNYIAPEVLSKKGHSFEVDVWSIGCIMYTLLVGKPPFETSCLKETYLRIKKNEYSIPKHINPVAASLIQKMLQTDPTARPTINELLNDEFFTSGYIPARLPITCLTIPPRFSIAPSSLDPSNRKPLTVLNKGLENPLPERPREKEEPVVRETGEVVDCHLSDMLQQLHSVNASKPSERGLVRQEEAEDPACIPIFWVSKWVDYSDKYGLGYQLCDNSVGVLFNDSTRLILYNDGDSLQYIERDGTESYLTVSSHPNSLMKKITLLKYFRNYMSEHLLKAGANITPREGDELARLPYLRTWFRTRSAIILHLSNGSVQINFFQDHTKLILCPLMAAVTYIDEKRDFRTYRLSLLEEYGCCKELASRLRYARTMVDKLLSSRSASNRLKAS
SMILES,"max response, negative = inhibition",Potency
CCCOC(=O)c1ccc(N2C(=O)c3ccccc3C2=O)cc1,-2.78% (inactive),
Cc1nn2c(c1-c1ccccc1)N=C(c1ccco1)CC2c1ccccc1 (stereo unspecified),2.38% (inactive),42.3 µM (active)
C[C@H](CO)N1C[C@H](C)[C@@H](CN(C)C(=O)c2cnccn2)Oc2ncc(Br)cc2C1=O,-5.95% (inactive),
COCCCNC(NC(=O)c1ccc(OC)cc1)C(Cl)(Cl)Cl (stereo unspecified),5.66% (inactive),
Cc1ccc(CC2(C)C(=O)Nc3ccc(OC(F)(F)F)cc32)cc1 (stereo unspecified),0.395% (inactive),
COc1ccc(NC(=O)CN(C)C(=O)c2cc(C)oc2C)cc1,1.78% (inactive),
CCn1c(SCC(=O)N2CCCC2=O)nc2ccccc21,-10% (inactive),
COc1ccc(N(C)C(=O)CCS(=O)(=O)c2cccc3nsnc23)cc1,-20.6% (inactive),
COc1ccccc1-n1c(SCC(=O)O)nc2sc3c(c2c1=O)CCC3,-11.7% (inactive),
CC(C)c1cc(Cn2c3ccccc3c(=O)n2C(C)Cn2cc(C3CC3)nn2)on1 (stereo unspecified),-4.91% (inactive),
COc1ccc(C(=O)NCC2CCCO2)cc1S(=O)(=O)NCc1ccc(Cl)cc1 (stereo unspecified),-11.7% (inactive),
CSc1nc(N(C)NC(=O)c2cccc(C)c2)c2ccccc2n1,-6.24% (inactive),
CC(C)c1ccc2c(c1)c(SC(C)(C)C)c(CC(C)(C)C(=O)O)n2Cc1ccc(Cl)cc1,,16.8 µM (active)
CCOc1ccc(Cl)cc1-c1cc(C(=O)NCc2cccs2)[nH]n1,-0.638% (inactive),
N#CC1=C(N)Oc2n[nH]c(CSc3ccccc3)c2C12C(=O)Nc1ccccc12 (stereo unspecified),-12.8% (inactive),
CN1CCN(c2ccc3c(c2)OC[C@H](Cc2ccccc2)NS3(=O)=O)CC1,0.181% (inactive),
CC(=O)Oc1ccc(Cn2c(C)c(C(=O)NCc3ccc(C#N)cc3)sc2=O)cc1,-2.92% (inactive),
COc1cc(/C=N\Nc2nc(-c3cccs3)c(NC(C)=O)s2)ccc1O,,26.7 µM (active)
O=C(CSc1ncn[nH]1)Nc1nc2c(F)c(F)c(F)cc2s1,-14.3% (inactive),
Cc1cccc(NC(=O)C(C)SCc2ccccc2)c1 (stereo unspecified),-10.4% (inactive),
Cn1nnnc1SCc1cc(=O)[nH]c2ccccc12,-18.7% (inactive),
CCCc1[nH]nc2c1C(c1ccc(Br)s1)C(C#N)=C(N)O2 (stereo unspecified),,23.8 µM (active)

SMILES,"max response, negative = inhibition",Potency
CCOc1ccccc1NC(=S)C(=C([O-])c1ccc2c(c1)OCCO2)[n+]1ccc(CC)cc1,,26.7 µM (active)
CN(C(=O)COC(=O)Cc1ccccc1[N+](=O)[O-])C1CCS(=O)(=O)C1 (stereo unspecified),1.07% (inactive),
Cc1cccc(C)c1NC(=O)CSc1nc2c([nH]1)c(=O)n(C)c(=O)n2C,-5.89% (inactive),
CCNC(=O)C1(C)CCCN1C(=O)c1ccc(N(C)C)cc1 (stereo unspecified),-10.7% (inactive),
Cc1ccc(S(=O)(=O)N2C[C@@H](C)[C@]3(C2)[C@H](O)[C@H](OC(=O)NCc2ccccc2)C[C@H]2C(=O)N(c4ccccc4)C(=O)[C@H]23)cc1,-4.82% (inactive),
CCOc1ccc(CCN2C(=O)C(=O)N([C@@H](Cc3ccc(O)cc3)CN3CCC[C@H]3CN3C(=O)C(=O)NC[C@@H]3CC(C)C)C[C@@H]2Cc2ccccc2)cc1,-15% (inactive),
CN1OC[C@@H]2CN(C(=O)c3ccc(-c4ccccc4)cc3)[C@H](c3ccc(-c4cccc(F)c4)cc3)C[C@@H]21,-8.48% (inactive),
Cc1oc(-c2ccccc2Cl)[n+]([O-])c1C,-3.14% (inactive),
CCCC(=O)N1CCC1(C)C(=O)NCc1ccc(C(C)C)cc1 (stereo unspecified),-11.6% (inactive),
Cc1nnsc1S(=O)(=O)Cc1ccccc1Cl,-7.17% (inactive),
CC(C)CC1C(=O)N(Cc2cn(Cc3ccco3)nn2)CCS(=O)(=O)N1Cc1ccc(-c2ccc(Cl)c(Cl)c2)cc1 (stereo unspecified),-13.6% (inactive),
O=C(COC(=O)c1cncc(Br)c1)Nc1ccc(S(=O)(=O)N2CCOCC2)cc1,-5.27% (inactive),
O=C(NN=Cc1ccc([N+](=O)[O-])cc1)C1CC1,-0.264% (inactive),
Cc1nc(C(F)(F)F)ccc1C(=O)N1CCC1(C)C(=O)NS(=O)(=O)c1ccccc1 (stereo unspecified),-4.71% (inactive),
Cc1nc2ccccc2nc1CC(O)(c1ccccc1)c1ccccc1,-15.9% (inactive),
Cc1cccc(C(=O)OCC(=O)Nc2sccc2C(N)=O)c1C,4.89% (inactive),
Cc1ccnc(-n2sc3ccccc3c2=O)n1,,3.77 µM (active)
O=C(c1ncn2c1c(=O)[nH]c1ccccc12)N1CCc2ccccc2C1,6.5% (inactive),
CCOC(=O)N1CCN(C(=O)C[C@@H]2C[C@@]3(C(=O)OC)CC(C)(C)CC=C3N(Cc3ccco3)C2=O)CC1,2.41% (inactive),
O=S1(=O)CC(N2CCC(Cc3ccccc3)CC2)CN1Cc1ccccc1 (stereo unspecified),-4.73% (inactive),
CCCc1ccc(C(O)c2ncc(-c3cccc(OC)c3)[nH]2)cc1 (stereo unspecified),-2.5% (inactive),
CC1=NN(C(N)=S)C(=O)C1N=Nc1cc(Cl)ccc1Cl (stereo unspecified),,26.7 µM (active)

SMILES,"max response, negative = inhibition",Potency
Cc1nc(SCC(=O)N2CC(=O)Nc3ccccc32)c2c(C)c(C)sc2n1,-1.22% (inactive),
CCOC(=O)[C@]12CCC=C1N(Cc1ccco1)C(=O)[C@H](CC(=O)NCc1cccc(C(F)(F)F)c1)C2,-26% (inactive),
NNC(=O)c1cnn(-c2ccccc2)c1C(F)(F)F,-2.55% (inactive),
NC(=O)C1(N2CCCC2)CCN(Cc2ccccc2)CC1,-7.37% (inactive),
CCCNC(=O)C1(C)CCN1C(=O)C1(c2ccccc2)CC1 (stereo unspecified),-4.48% (inactive),
O=C(NCc1cccnc1)c1cc(C2CCCN(C(=O)CCCc3ccccc3)C2)on1 (stereo unspecified),7.06% (inactive),
c1ccc(COc2nsnc2N2CCOCC2)cc1,,26.7 µM (active)
CN(C(=O)COC(=O)c1cc(-c2ccco2)nc2ccccc12)C1CCS(=O)(=O)C1 (stereo unspecified),,18.9 µM (active)
COC(=O)c1cccc(NC(=O)c2cccc(N3C(=O)CCC3=O)c2)c1,-2.1% (inactive),
COc1ccc(S(=O)(=O)Nc2ccc3cn[nH]c3c2)cc1[N+](=O)[O-],-11.6% (inactive),
CCOc1ccc(CCN2C(=S)N([C@@H](CC(C)C)CN3CCC[C@@H]3CN3C(=S)NC[C@@H]3Cc3ccc(O)cc3)C[C@@H]2CC(C)C)cc1,5.19% (inactive),
CC(=O)Nc1ccc(NC(=O)CSc2nnc(C3CC3)n2-c2ccccc2)cc1,7.6% (inactive),
CCCCC[C@H](C)N1C[C@@H](COCc2ccccc2)Oc2cc(N3CC[C@@H](N(C)C)C3)ccc2S1(=O)=O,4.46% (inactive),
CC(C)Nc1nc(NCCOc2ccccc2Cl)c2sccc2n1,4.77% (inactive),
O=C(c1ccc(CSc2ccccc2)cc1)N1CCCCCC1,-2.73% (inactive),
CCCCCCn1c(=O)n2n(c1=O)C[C@]1(OC(=O)NCc3ccc(OC)c(OC)c3)CN(S(=O)(=O)c3ccc(C)cc3)C[C@]1(O)C2,-2.55% (inactive),
O=C(O)c1ccccc1N=N/C(=N/Nc1cc(S(=O)(=O)O)ccc1O)c1ccccc1,,16.8 µM (active)
Cc1ccc(OC(=O)CCC(=O)Nc2ccc(Br)cc2)cc1,-3.3% (inactive),
COC(=O)c1nc(NC(=O)c2ccccc2)n[nH]1,,26.7 µM (active)
Cc1csc(NC(=O)Nc2ccccc2[N+](=O)[O-])n1,3.11% (inactive),
Cc1noc(C)c1S(=O)(=O)N(C)C[C@H]1OCCCC[C@@H](C)Oc2ccc(NC(=O)CCCN(C)C)cc2C(=O)N([C@H](C)CO)C[C@@H]1C,-12.6% (inactive),
Cc1c(C(=O)NCc2ccc(C#N)cc2)sc(=O)n1Cc1ccc(C(=O)N(C)C)cc1,-10.6% (inactive),

SMILES,"max response, negative = inhibition",Potency
Cc1nc(Cl)c(C#N)c2c1CCCC2,-17.7% (inactive),
Cn1c(=O)[nH]c(=O)c2c1[nH]c(=S)n2Cc1ccccc1,,23.8 µM (active)
CCCNC(=O)C1(C)CCN(Cc2ccc(Cl)c(Cl)c2)C1 (stereo unspecified),-1.65% (inactive),
C[C@@H]1CCCCO[C@H](CN(C)Cc2ccccc2)[C@@H](C)CN([C@H](C)CO)C(=O)c2cc(NS(=O)(=O)c3ccc(Cl)cc3)ccc2O1,-7.57% (inactive),
CC(=O)OC(COc1ccc(F)cc1)Cn1cnc2ccccc21 (stereo unspecified),,37.7 µM (active)
c1cc(-c2nn[nH]n2)ccc1CN1CCCCC1,-9.14% (inactive),
CCCCC[C@@H]1C=C(C(=O)OCC)[C@H](c2ccccc2)N1S(=O)(=O)c1ccc(C)cc1,-0.281% (inactive),
C=CCn1c(SCc2ccccc2)nc2c1c(=O)[nH]c(=O)n2C,,26.7 µM (active)
CN=C1SC(CC(=O)Nc2ccc(C(=O)O)cc2)C(=O)N1C (stereo unspecified),-12.2% (inactive),
CCOC(=O)C1CCCN(C(=O)c2ccc(C)c(F)c2)CC1 (stereo unspecified),-7.52% (inactive),
CCC(=O)Nc1ccc(Nc2nc(Cl)nc(Nc3ccc(NC(=O)CC)cc3)n2)cc1,-16.7% (inactive),
CCCC(=O)N1CCC1(C)C(=O)NS(=O)(=O)c1ccc(Cl)cc1 (stereo unspecified),-0.638% (inactive),
COc1ccc(C(=O)c2c(C)c(CCC#N)n3ccccc23)c(OC)c1,,29.9 µM (active)
COCCNC(=S)Nc1cc(S(=O)(=O)N2CCOCC2)ccc1N1CCCCC1,,2.99 µM (active)
Nc1nc(SCC(=O)NNc2c(Cl)cc(Cl)cc2Cl)n[nH]1,,18.9 µM (active)
O=C(O)c1ccc(NC(=O)c2cn(-c3ccccc3)nc2-c2ccc(Cl)cc2)cc1,,26.7 µM (active)
CCCCCCN1C[C@H](O)[C@@H](n2cc(C3CC3)nn2)C[C@@H]1c1ccc(Cl)cc1,-0.475% (inactive),
c1ccc(Cn2nnc3c(NCC4CC4)ncnc32)cc1,-24.2% (inactive),
CCN1/C(=C\c2ccc3ccccc3[n+]2CC)Sc2cc(C)ccc21,18.1% (inactive),
